Among the data in PubChem BioAssay (NCATS) are Z-AUC and Potency values, retold here.

A short description of this assay: qHTS drug screen for cell cycle checkpoint inhibitors in PARPi-resistant BRCA-mutant ovarian cancer cell lines. (AID 1963452). As to conditions: PEO1/OlaR viability, CellTiter-Glo luminescence, 96 h; for Z-AUC: stronger effect = lower value. An outline of the steps:
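PEO1, PEO4 and PEO1/OlaR ovarian cancer cells, 600 per well, exposed 96 h at 37C to a dilution series. Viability read by CellTiter-Glo luminescence, normalized to DMSO and empty wells; activity summarized as Z-AUC.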
On the technique in general: In qHTS, concentration-response curves come from the screen itself.

Where [1] appears, read: measured here: PEO1 parental Z-AUC.

SMILES strings stand for the structures. Calls of active or inactive are those of the source. Calls follow the shape of the full dose curve.
Potency is read from the fitted curve at half-maximal effect.

Take `c1ccc2c(Cc3c[nH]c4ccccc34)c[nH]c2c1`: the Z-AUC was 0.829 (inactive). Besides, under setting [1], the Z-AUC amounted to 0.126. For the same compound, the Z-AUC (measured here: PEO4 Z-AUC) was -0.359.

For `NS(=O)(=O)c1ccc(NC2=CC(=O)c3ccccc3C2=O)cc1`, the Z-AUC is -0.549 (inactive). The Z-AUC under setting [1] was -0.888. Also, the Z-AUC (measured here: PEO4 Z-AUC) was -0.629.

On to `CC(C)(C(=O)NCC(F)(F)C(F)(F)F)C(=O)N[C@@H]1C(=O)Nc2ccccc2-c2ccccc21`, for which the Z-AUC was 0.455 (inactive). In addition, the Z-AUC under setting [1] was 0.706. Moreover, under “measured here: PEO4 Z-AUC”, the Z-AUC is 0.383.

`C=C1C(=O)[C@@]23C(CC[C@@H]1[C@H]2O)[C@@]12CO[C@]3(O)[C@@H](O)[C@@H]1C(C)(C)CC[C@@H]2O` (stereo not given in full): the Z-AUC was -0.857 (inactive). Moreover, the Z-AUC under setting [1] is -1.05. For the same compound, the Z-AUC (measured here: PEO4 Z-AUC) is -1.08.

For the compound `Clc1ccc(CCC(Cn2ccnc2)Sc2c(Cl)cccc2Cl)cc1` (stereo not given), the Z-AUC is 1.27 (inactive). Further, the Z-AUC under setting [1] is 0.807. Further, where the note is “measured here: PEO4 Z-AUC”, the Z-AUC stood at 0.874.

Take `CN1CCN(CCOc2cc(OC3CCOCC3)c3c(Nc4c(Cl)ccc5c4OCO5)ncnc3c2)CC1`: the Z-AUC was 0.642 (inactive). Under setting [1], the Z-AUC came to 0.934. Also, the Z-AUC (measured here: PEO4 Z-AUC) was found to be 1.23.

As to `O=C(N[C@@H](c1ccccc1)[C@@H]1CCCCN1)c1cccc(C(F)(F)F)c1Cl`, the Z-AUC was 0.7 (inactive). For the same compound, the Z-AUC under setting [1] came out at 0.513. Further, the Z-AUC (measured here: PEO4 Z-AUC) worked out at 0.741.

Take `CC1(C)CCC2=C(O1)c1ccccc1C(=O)C2=O`: the Z-AUC is 0.0983 (inactive). Under setting [1], the Z-AUC was -0.291. Also, under “measured here: PEO4 Z-AUC”, the Z-AUC was 0.134.

`CO[C@H]1C(=O)[C@]2(C)[C@@H](OC)C[C@H]3OC[C@@]3(OC(C)=O)[C@H]2[C@H](OC(=O)c2ccccc2)[C@]2(O)C[C@H](OC(=O)[C@H](O)[C@@H](NC(=O)OC(C)(C)C)c3ccccc3)C(C)=C1C2(C)C`: the Potency was 7.8 nM (active). The Z-AUC under setting [1] was -2.35. Under “measured here: PEO4 Z-AUC”, the Z-AUC was -2.45.

On to `COc1cc2ncnc(Nc3ccc(F)c(Cl)c3)c2cc1OCCCN1CCOCC1`, for which the Z-AUC is 0.988 (inactive). Besides, under setting [1], the Z-AUC was found to be 0.863. For the same compound, the Z-AUC (measured here: PEO4 Z-AUC) is 0.585.
